Test results taken from the supplement of paper PMC6555819.

Assays:
Assay in all cases: PBM binding z-score (relative to random genomic background probes); higher = stronger binding; sequences stand for … in GC…GCGATTGACAGCGTAGAATGAAGG
[1] = system: RARb homodimer (NR concentration 270 nM)
Method in brief: (§1)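 Binding z-scores take random background probes as their reference. They come from custom Agilent 4×180K protein-binding microarrays incubated 1 h with ligand-free nuclear receptor dimers, with antibodies against each partner (one per run) detecting binding. Scanned fluorescence was regression-normalized.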

[2] = system: RARg:RXRa (NR concentration 270 nM, RXRa partner concentration 90 nM)
Method in brief: as §1

[3] = system: RARg homodimer (NR concentration 270 nM)
Method in brief: as §1

[4] = system: RXRa DBDmut IVT, anti-RXR (DBD mutation: RXRa K156A/R161A, NR concentration 90 nM)
Method in brief: as §1

[5] = system: RXRa homodimer (NR concentration 180 nM)
Method in brief: as §1

[6] = system: THRa:RXRa (NR concentration 90 nM, RXRa partner concentration 90 nM)
Method in brief: as §1

[7] = system: THRa homodimer (NR concentration 90 nM)
Method in brief: as §1

[8] = system: VDR homodimer (NR concentration 270 nM)
Method in brief: as §1

Row | Sequence | PBM binding z-score [1] | PBM binding z-score [2] | PBM binding z-score [3] | PBM binding z-score [4] | PBM binding z-score [5] | PBM binding z-score [6] | PBM binding z-score [7] | PBM binding z-score [8]
1 | CCTCGGAGGACAACAGGAGGTCAGCGCTGCCAGA | 3.96 | 4.12 | 4.04 | 0.326 | 2.28 | 3.14 | 1.31 | 1.13
2 | CATACAGGGTCAGCTAGGCGAGAGTAGGGACGGC | 3.12 | 4.39 | 4.53 | 1.72 | 4.02 | 3.05 | 1.01 | 0.943
3 | CGAACTAGGTCAAGGACGGTGAATCTCCGCACGC | 2.96 | 3.53 | 4.38 | 0.975 | 2.64 | 2.88 | 1.24 | -0.409
4 | GCTTTTAGATCAAGGTTAAGAAAGACTAAGCTAA | 0.302 | 0.483 | 0.485 | 0.874 | 0.844 | 1.37 | 0.0946 | -0.0628
5 | TAGACTAGGTCATTGGGCCAGTATAGTACGCATC | 2.75 | 3.47 | 4.19 | 0.824 | 2.44 | 2.45 | 0.646 | 1.26
6 | GCTGCTAGGTCAGGTTGTTCAGCTAACGGGTACG | 2.56 | 2.2 | 3.13 | 0.777 | 0.914 | 1.71 | 0.779 | 0.556
7 | TCTAGTTGGTCACGCAGGTCACACACGACGGGTA | 3.63 | 3.59 | 3.7 | 1.03 | 3.08 | 2.92 | 1.81 | 1.76
8 | CCTACTGGGCCAAAAAGGTCATTGAAGCCGATAA | 4.33 | 4.98 | 4.29 | 0.615 | 5.31 | 3.08 | 0.418 | 2.58
9 | TCTAGCAGGACAGAGGGTCACTCAAGAGGTACGG | 2.77 | 2.39 | 2.11 | 0.168 | 2.48 | 1.86 | -0.03 | 0.674
10 | TCGAGTAGGTTACCAATGGGGCAATCAGCTTTCT | 0.687 | 1.67 | 0.463 | 0.325 | 0.707 | 0.302 | -0.774 | -0.712
11 | ACAAGCAGGCCAAGGGTCACTCAAGATTAGTCCG | 3.85 | 4.28 | 4.23 | 0.479 | 4.21 | 2.67 | 0.327 | 0.958
12 | ACTGGCAGGCCAAGTTTGGGTCACTCAAACAAAG | 2.35 | 2.51 | 1.97 | -0.557 | 0.925 | 2.56 | 1.14 | -0.0755
13 | CGTCCACGGTCAAGGTCAGTGAAAGAGACTCGAA | 3.86 | 3.41 | 5.01 | 0.716 | 2.45 | 3.05 | 1.64 | 0.791
14 | TTACCAAGGTGAAGGTCGTTGGTCCCTCTGTAGA | 1.98 | 1.01 | 0.783 | 0.488 | 1.27 | 2.29 | 1.1 | 0.98
15 | GCCACTGGGGCAAAGCAGGTTACCATAAGGTTGG | 1.08 | 0.357 | 0.651 | -0.861 | 0.287 | 2.79 | -0.169 | -0.617
16 | CGTCAAAGTTCAACTAAGGTAGCGTAAAGCACGC | 4.16 | 5.74 | 6.39 | 4.42 | 4.96 | 5.06 | 0.699 | 4.01
17 | CCTGCTAAGTCAATGGTCAGCTAAAGCAGCTCGC | 0.12 | -0.277 | -0.302 | 0.497 | -0.263 | -0.402 | -0.724 | -0.804
18 | CCAGACAGGTGAATGGTAACTCAGTCTGGTACGC | -0.113 | 0.0397 | 0.189 | -0.0115 | 0.0786 | -0.333 | -0.556 | -0.492
19 | TCTCGGAGGACACGAAGGTCAGTGCTTTCCAGAG | 3.9 | 2.87 | 3.49 | 0.969 | 1.47 | 2.73 | 1.06 | 1.39
20 | AGAACGAGGGCATGCTGAGTTGATAGCAGAGTAG | 0.498 | 1.33 | 1.34 | 2.24 | 0.92 | 1.2 | -0.497 | 1.74
21 | ATGTCTAGGTAAGACTCAGTTCAGTGAAGAACGC | 0.578 | 0.0385 | 0.257 | 0.0481 | 0.0164 | 0.567 | 0.326 | 1.07
22 | TAGCCTAGGTCAGATCGGGCCAGTTTACGCTATA | 1.83 | 2.54 | 3.36 | -0.346 | 1.21 | 3.76 | 0.0282 | -0.339
23 | TCATATAGGTAATACAGGTGAAAGCCGGCATCTA | 0.482 | 0.795 | 0.815 | 1.69 | 1.55 | 1.14 | 0.273 | 0.67
24 | CCTACTGGGCCAAAGGTCATGGATTCCAATGCTC | 4.97 | 6.18 | 5.26 | 0.383 | 6.66 | 3.73 | 1.02 | 1.54
25 | TGAATGAGGTTATAAGATCAGTGAACGTTGCAAA | 0.307 | 1.49 | 0.953 | 0.773 | 1.95 | 1.69 | 0.0121 | 0.482
26 | GTTTGTAGATCAAGGTTAAGAAAGACTAAGCTAA | 0.79 | 0.774 | 0.839 | 0.638 | 0.913 | 1.44 | 0.453 | 0.645
27 | CTTAGCAGGCCAGGGTCACTCAAGCATTTCGCTT | 2.87 | 2.99 | 2.53 | 0.934 | 3.39 | 2.93 | 1.32 | 1.28
28 | AGTCAATGTTCACTAGGTAACGTAAGATTCAGCT | 0.00708 | 0.177 | 0.455 | 0.313 | 0.0273 | 0.29 | 0.282 | -0.164
29 | TTGAGTAGGTTAGTCGGGGCATTCAGCCAACATA | 0.969 | 0.218 | 0.145 | 0.265 | 0.0452 | 1.43 | 0.699 | 1.25
